Measured values reported in ChEMBL document CHEMBL4513135, “CO-ADD screening of IQOG CSIS (Spain) compounds”.
Entries with a potency or affinity are not part of this list.

What follows are compounds tested on Staphylococcus aureus. Details: Concentration 32 ug.mL-1; ASSAY_TEST Inhibition of Bacterial Growth; detection method Absorption (OD600); MEDIA CAMHB; plate type 384well; NBS; CORNING #3640; time 18 hr.

SMILES | Inhibition [%]
COc1ccc(C=C2N=C(c3ccccc3)SC2=O)cc1 | 12.36
Cl.NNN1CCc2ccccc21 | 25.31
NNC(=O)Cc1c[nH]c2ccccc12 | 10.37
CN(C)c1nc(Cl)c(C#N)c(-c2ccccc2)c1C#N | -17.89
Cc1ccc(/C=N/NC(=O)c2c[nH]c3ccccc23)cc1 | 6.96
COc1ccc2c(c1)cc(CN(C)Cc1cn(Cc3ccccc3)nn1)n2C | 6.23
COC(=O)C(=Cc1ccc([N+](=O)[O-])cc1)NC(=O)c1ccccc1 | 7.69
C#CCNC.O=C(O)C(=O)O | 24.36
C#CCN(C)Cc1cc2cc(OCCCC3CCN(C(=O)OC(C)(C)C)CC3)ccc2n1C | 10.44
Nc1c2c(nc3c1C(c1ccc(Cl)c(Cl)c1)c1ccc4ccccc4c1O3)CCCC2 (stereo not drawn) | -15.84
O[C@H]1CC[C@H](NCc2ccccc2)CC1 | 21.55
CCOC(=O)c1c(C)nc(N)c(C#N)c1-c1cccs1 | 5.52
CCOC(=O)C1=C(C)OC(N)=C(C#N)C1c1ccc(OC)c(OC)c1 (stereo not drawn) | 21.72
CN(C)c1nc(N)c(C#N)cc1C#N | 20.41
COc1ccc(C2C(C#N)=C(N)Oc3[nH]nc(C)c32)cc1 (stereo not drawn) | 4.82
CC(C)(C)OC(=O)N[C@H]1CC[C@H](O)CC1 | 7.19
Cc1nc2c3cnn(-c4ccccc4)c3nc(C)n2n1 | 14.43
Cn1ccnc1C1c2ccc3cccnc3c2Oc2nc3c(c(N)c21)CCCCC3 (stereo not drawn) | 21.02
